Shown is part of a subset that was picked to be rich in hits.
GluA2 TARP mod = modulators of GluA2-stargazin AMPA receptor complexes, primary screen, cell-based, membrane potential dye | Voltage-dependent calcium channel gamma-2 subunit (Mus musculus) + Glutamate receptor 2 … | HEK293 GluA2+stargazin, membrane potential dye (FDSS), glutamate EC50; hits were called plate by plate, in both directions | calls only at 30 µM | hit rate 3.5% among 40,000;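 active means any of four per-well response measures lying three or more SD from its plate-wide compound average, in either direction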
GIRK2 act = activators of NPY4-receptor-primed GIRK2 channels, summary, cell-based, HEK293, thallium flux | G protein-activated inward rectifier potassium channel 2 (Homo sapiens), P48051 | HEK293 GIRK2/NPY4 cells, thallium flux fluorescence | activation (% efficacy), % for hits at 37.5 µM | 34,000 tested, under 10 active | AID 1259324, 2017;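 active means primary screen hit, no activity in plain HEK293 cells, and in GIRK2-only cells above 5% efficacy rising with concentration; inactive means the rest, including fluorescent compounds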;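 further: efficacy is normalized control-subtracted fluorescence 15 s after thallium addition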
Target sequence (P48051 whole entry, looked up): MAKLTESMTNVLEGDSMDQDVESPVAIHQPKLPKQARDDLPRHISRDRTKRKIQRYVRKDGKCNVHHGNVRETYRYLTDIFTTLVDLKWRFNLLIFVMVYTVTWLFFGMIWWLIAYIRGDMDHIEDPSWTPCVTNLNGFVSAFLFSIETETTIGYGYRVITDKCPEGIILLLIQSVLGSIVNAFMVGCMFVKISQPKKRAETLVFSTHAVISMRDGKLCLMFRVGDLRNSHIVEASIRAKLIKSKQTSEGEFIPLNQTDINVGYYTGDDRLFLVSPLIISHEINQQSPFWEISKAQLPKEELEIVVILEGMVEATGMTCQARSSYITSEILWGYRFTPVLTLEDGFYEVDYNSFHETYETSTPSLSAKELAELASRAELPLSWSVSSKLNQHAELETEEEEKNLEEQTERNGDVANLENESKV
Active calls of the source: *; i = inactive; . = no result given; + = active, no number; ! = not active in a repeat.

SMILES | GluA2 TARP mod | GIRK2 act
CNC(=O)Cn1cnc2c(nnn2C)c1=O | i | i
CCCNC(=O)CCCCn1c(=O)c2ccccc2n(CC(=O)NCc2ccc(F)cc2)c1=O | + | i
CC(C)S(=O)(=O)c1ccc(C(=O)Nc2nc3cc4c(cc3s2)OCCO4)cc1 | i | i
O=S(=O)(Nc1ccc(Br)cc1)N1CCOCC1 | i | .
Cc1cc(Nc2ccc(Cl)cc2)nc(-n2cc([N+](=O)[O-])cn2)n1 | + | i
CCOC(=O)c1ccc(S(=O)(=O)NCCOc2ccc(-c3ccccc3)nn2)cc1 | + | i
CN1CC(c2nc3ccccc3n2CCCc2ccccc2)CC1=O (stereo unspecified) | i | .
Cc1ccc(S(=O)(=O)c2cnc(SCC(=O)Nc3ccc(Br)cc3)[nH]c2=O)cc1 | i | i
CCOC(=O)N1CCN(C(=O)CN2C(=O)NC3(CCC(C)CC3)C2=O)CC1 (stereo unspecified) | i | i
COCc1nc2ccccc2n1CC(O)COc1ccc(C(C)C)cc1 (stereo unspecified) | + | i
CC1(C)C(=O)NCCN1C(=O)c1ccco1 | + | i
Cc1cc(=O)oc2c1c(C)nn2CN1CCN(C)CC1 | i | .
CCOC(=O)c1c(NC(=O)C2CC2)sc(Cc2ccc3c(c2)OCO3)c1C | i | i
COc1ccc(C)cc1NC(=O)c1ccc(=O)n(Cc2cc(C)ccc2C)c1 | i | i
CCn1nnc2c(N3CCN(CC(=O)NC4CC4)CC3)ncnc21 | i | i
O=C(NCCCN1CCOCC1)C(=O)Nc1ccc(F)c([N+](=O)[O-])c1 | + | i
Cc1cc(NC(=O)c2ccc([N+](=O)[O-])c(C)c2)ccc1N1CCCCC1=O | i | i
CN(C)CCCNC(=O)C(=O)Nc1ccc2c(c1)OCCO2 | i | i
O=C(Nc1ccc2cn[nH]c2c1)c1ccc(=O)[nH]n1 | + | i
Cc1ccc(-c2ccc(=O)n(CCCC(=O)N3c4ccccc4CC3C)n2)cc1 (stereo unspecified) | + | i
COC(=O)c1cccc(NC(=O)CNC(=O)C2CCCCC2)c1 | i | .
Cc1cc(-c2nnc(NC(=O)c3cc(Cl)sc3Cl)o2)nn1C | i | i
CCOC(=O)N1CCc2c(sc(NC(=O)c3cc(C)n(CC)n3)c2C(N)=O)C1 | . | i
Cc1ccc(C)c(N2C(=O)N(Cc3ccccc3F)C3CS(=O)(=O)CC32)c1 (stereo unspecified) | + | i
COc1cccc(-c2cc(C(=O)Nc3ccc([N+](=O)[O-])cc3OC)c3ccccc3n2)c1 | i | .
SMILES | GluA2 TARP mod | GIRK2 act
COCCn1c(N)c(-c2nc3ccccc3n2C)c2nc3ccccc3nc21 | + | i
COc1ccc(CNC(=O)C(=O)NCC2CCN(Cc3ccco3)CC2)cc1 | + | i
COc1ccccc1CCNC(=O)CC1CCCCN1S(=O)(=O)c1ccccc1 (stereo unspecified) | i | .
O=C(CSCc1ccccc1)NCC1CCN(C(=O)c2cc3ccccc3o2)CC1 | i | i
NS(=O)(=O)c1ccc(NC(=O)CN2C(=O)c3ccccc3S2(=O)=O)cc1 | + | i
COc1cn(CC(=O)Nc2ccccc2)c(CSc2ncccn2)cc1=O | i | i
COCCN1COc2ccc3c(=O)c(-c4ccc(Cl)cc4)c(C(F)(F)F)oc3c2C1 | i | i
O=C(Nc1ccc2c(c1)N(C(=O)c1ccco1)CC2)c1c(F)cccc1Cl | i | i
CC(=O)Nc1ccc(S(=O)(=O)Nc2ccc3c(c2)N(C(=O)C2CC2)CC3)cc1 | i | i
CCN(CC)S(=O)(=O)c1ccc(C(=O)Nc2nnc(-c3ccc(Br)s3)o2)cc1 | + | i
O=C(CCc1csc(NS(=O)(=O)c2ccccc2)n1)Nc1ccc(OC(F)(F)F)cc1 | i | i
COc1ccccc1-c1nnc(NC(=O)c2ccc(C(C)=O)cc2)o1 | i | .
O=C(Nc1cccc(-c2cnc3n2CCC3)c1)c1cc(-c2ccco2)on1 | + | i
CCc1ccccc1NC(=O)c1cc2c(n(-c3ccc(Cl)c(Cl)c3)c1=O)CC(C)(C)CC2=O | i | .
COc1cc(C(=O)Nc2cccc(N3CCCCC3=O)c2)c([N+](=O)[O-])cc1OC | i | i
Cn1c(=O)c2cc(C(=O)N3CCN(c4ccccc4)CC3)sc2n(C)c1=O | i | .
COc1ccc(CCNC(=O)CC2CCCCN2S(=O)(=O)c2ccccc2)cc1 (stereo unspecified) | i | .
CC(C)S(=O)(=O)c1ccc(C(=O)Nc2nc3ccc(Br)cc3s2)cc1 | + | .
O=S(=O)(c1ccc(F)cc1)N1CCN(c2ccc3nnc(-c4ccco4)n3n2)CC1 | + | i
O=C(NCC1CCN(C(=O)c2cc3ccccc3o2)CC1)c1ccc(Cl)s1 | + | i
CCN(c1ccccc1)S(=O)(=O)c1ccc(C(=O)Nc2nc(C(C)C)cs2)cc1 | i | i
CCc1ccccc1NC(=O)N1CCN(c2ccc3nnc(-c4ccco4)n3n2)CC1 | + | i
O=S(=O)(NCC(O)(c1ccccc1)C(F)(F)F)c1ccc(F)c(Cl)c1 (stereo unspecified) | i | i
CC(C)(C)c1csc(CN2CCN(S(=O)(=O)c3ccc4c(c3)OCCO4)CC2)n1 | i | i
O=C(NCC1(O)CCc2ccccc21)Nc1ccccc1Cl (stereo unspecified) | i | i
SMILES | GluA2 TARP mod | GIRK2 act
O=C(c1ccc(S(=O)(=O)N2CCOCC2)cc1)N(C(=O)N1CCCCC1)c1ccc(Cl)cc1 | i | .
O=C(Nc1ccc(F)cc1)N1CCC2(CC1)NC(=O)N(Cc1ccc(Cl)cc1)C2=O | . | i
COc1ccc(-c2ccc(C)c(NC(=O)Cc3ccc(OC)c(OC)c3)c2)nn1 | i | i
COc1ccc(C2NC(=O)NC(C)=C2C(=O)OC2CCCCC2)c(OC)c1 (stereo unspecified) | i | .
Cc1ccccc1N1CCN(CC(O)COc2ccc3ccccc3c2)CC1 (stereo unspecified) | i | .
CCCNC(=O)C(=O)Nc1c2c(nn1-c1cccc(Cl)c1)CS(=O)(=O)C2 | i | i
O=C(c1ccc([N+](=O)[O-])o1)N(C(=O)N1CCCCC1)c1ccc(Cl)cc1 | + | .
COc1cc(N2CCN(S(=O)(=O)c3ccc(OC)c(OC)c3)CC2)nc(OC)n1 | i | i
O=C(CCc1csc(NC(=O)c2ccc[nH]c2=O)n1)NCC1CCCO1 (stereo unspecified) | i | i
O=C(NC1CC1)c1ccc(N2CCCCS2(=O)=O)cc1 | i | i
Cc1[nH]c(=O)nc(SCC(=O)NC2CCCC2)c1C#N | i | i
COc1ccc(N=Cc2c(NCCO)nc3c(C)cccn3c2=O)cc1 | + | i
CCOc1ccccc1NC(=O)CSc1nnnn1-c1cccc(C)c1 | +! | i
COc1ccc2sc(=NC(C)=O)n(CCSC)c2c1 | i | .
COc1cc(/C=C2\Oc3cc(OCC(=O)OC(C)(C)C)ccc3C2=O)cc(OC)c1OC | i | .
COc1ccc(-c2cc(CC(=O)NCCN3CCOCC3)no2)cc1 | . | i
O=C(CSCc1ccccc1)N1CCN(c2ncnc3c2nnn3-c2ccccc2)CC1 | i | .
O=C(Nc1ccc2c(c1)N(C(=O)C1CC1)CC2)c1ccc(Cl)c(Cl)c1 | + | i
CCC(=O)c1ccc(OCC(O)CN2CCN(CCO)CC2)cc1 (stereo unspecified) | i | i
